Measured values as given in PubChem BioAssay (NCI).
Compounds without any hit were thinned out: in the full panel of roughly 83,000, 20% have a hit.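 Results are percent growth after 48 hours of single-concentration exposure. 100 means growth as in untreated cells, lower positive values show inhibition; negative values down to -100 show cell death.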 Calls of active or inactive are those of the source. How the source made its calls: active means growth percent below 10; inactive means the rest.

Tests used:
Assay in all cases: NCI-60 one-dose screen, 48 h (100 = growth as untreated, 0 = no growth, -100 = all killed)
Details in all cases: 10 µM unless noted
RPMI-8226 leukemia = test system: RPMI-8226 leukemia
OVCAR-8 ovarian = test system: OVCAR-8 ovarian
OVCAR-5 ovarian = test system: OVCAR-5 ovarian
SK-OV-3 ovarian = test system: SK-OV-3 ovarian
IGROV1 ovarian = test system: IGROV1 ovarian
OVCAR-3 ovarian = test system: OVCAR-3 ovarian
HS 578T breast = test system: HS 578T breast
T-47D breast = test system: T-47D breast
BT-549 breast = test system: BT-549 breast
MDA-MB-435 melanoma = test system: MDA-MB-435 melanoma
SW-620 colon = test system: SW-620 colon
MCF7 breast = test system: MCF7 breast
HCT-116 colon = test system: HCT-116 colon
HCC-2998 colon = test system: HCC-2998 colon
KM12 colon = test system: KM12 colon
OVCAR-4 ovarian = test system: OVCAR-4 ovarian
NCI/ADR-RES ovarian = test system: NCI/ADR-RES ovarian

Measured: growth

COc1nc2ccc(C)cc2cc1-c1nc2c(cnn2-c2ccccc2)c(=O)[nH]1
active: MDA-MB-435 melanoma 8.39%
inactive: RPMI-8226 leukemia 80.8% | OVCAR-8 ovarian 94% | OVCAR-5 ovarian 94.5% | SK-OV-3 ovarian 73.6% | IGROV1 ovarian 77.4% | OVCAR-3 ovarian 50.2% | HS 578T breast 90.6% | T-47D breast 81.9% | BT-549 breast 89.6% | SW-620 colon 58.5% | MCF7 breast 50.6% | HCT-116 colon 67.2% | HCC-2998 colon 96.3% | KM12 colon 70.6%

O=C1CSC(c2c(Cl)cccc2Cl)N1c1nc(Cl)cc(=O)[nH]1 (stereo unspecified)
inactive: RPMI-8226 leukemia 58.7% | OVCAR-8 ovarian 107% | OVCAR-5 ovarian 94.4% | SK-OV-3 ovarian 109% | IGROV1 ovarian 71.9% | OVCAR-3 ovarian 107% | HS 578T breast 109% | T-47D breast 104% | BT-549 breast 228% | MDA-MB-435 melanoma 111% | SW-620 colon 102% | MCF7 breast 107% | HCT-116 colon 103% | HCC-2998 colon 102% | KM12 colon 112%

NC1CCN(c2nc(Nc3cccc(C(F)(F)F)c3)c3c(=O)[nH]ccc3n2)CC1
inactive: OVCAR-5 ovarian 14.9%
active: OVCAR-8 ovarian -44.7% | OVCAR-4 ovarian -49.7% | SK-OV-3 ovarian -76.1% | IGROV1 ovarian -46.2% | OVCAR-3 ovarian -72.2% | HS 578T breast -24.5% | NCI/ADR-RES ovarian -30.8% | T-47D breast -73.2% | BT-549 breast -91.8% | MDA-MB-435 melanoma -74.2% | SW-620 colon -76.8% | MCF7 breast -85.8% | HCT-116 colon -99.5% | HCC-2998 colon -85.8% | KM12 colon -67.1%

CCc1nnc(NC(=O)c2nnn(-c3ccccc3)c2-c2ccco2)s1
inactive: OVCAR-8 ovarian 103% | OVCAR-5 ovarian 101% | OVCAR-4 ovarian 80.3% | SK-OV-3 ovarian 82.3% | IGROV1 ovarian 103% | OVCAR-3 ovarian 103% | HS 578T breast 92.5% | NCI/ADR-RES ovarian 100% | T-47D breast 85% | BT-549 breast 102% | MDA-MB-435 melanoma 97.1% | SW-620 colon 98.5% | MCF7 breast 78.6% | HCT-116 colon 64.2% | HCC-2998 colon 110% | KM12 colon 96.9%

C=CCNc1ccc2c3c(cccc13)C(=O)N(N1C(=O)c3cccc4cccc(c34)C1=O)C2=O
inactive: OVCAR-8 ovarian 100% | OVCAR-5 ovarian 101% | OVCAR-4 ovarian 107% | SK-OV-3 ovarian 108% | IGROV1 ovarian 103% | OVCAR-3 ovarian 108% | HS 578T breast 97.2% | NCI/ADR-RES ovarian 101% | T-47D breast 96.5% | BT-549 breast 105% | MDA-MB-435 melanoma 101% | SW-620 colon 108% | MCF7 breast 87.4% | HCT-116 colon 99.6% | HCC-2998 colon 107% | KM12 colon 105%

Cc1cc2nc3ccc(N=Nc4ccc(N(C)C)cc4)cc3n(-c3ccccc3)c-2cc1=N
active: OVCAR-8 ovarian -22% | OVCAR-5 ovarian -78.5% | OVCAR-4 ovarian -93.2% | SK-OV-3 ovarian -78% | IGROV1 ovarian -88.8% | OVCAR-3 ovarian -85% | HS 578T breast -25.3% | NCI/ADR-RES ovarian 4.97% | T-47D breast -57.2% | BT-549 breast -82.2% | MDA-MB-435 melanoma -97.5% | SW-620 colon -88.9% | MCF7 breast -65.1% | HCT-116 colon -60.2% | HCC-2998 colon -81.8% | KM12 colon -91.2%

COC(=O)/C=C1\S/C(=N\Nc2ccc([N+](=O)[O-])cc2[N+](=O)[O-])N(C2CCCCC2)C1=O
inactive: OVCAR-8 ovarian 35.4% | OVCAR-5 ovarian 84.3% | OVCAR-4 ovarian 47.1% | SK-OV-3 ovarian 96.8% | IGROV1 ovarian 58.4% | OVCAR-3 ovarian 25.2% | HS 578T breast 65.2% | NCI/ADR-RES ovarian 29.7% | T-47D breast 12.9% | BT-549 breast 86% | MDA-MB-435 melanoma 79% | SW-620 colon 22.7% | MCF7 breast 23.1% | HCC-2998 colon 63.1% | KM12 colon 45.9%

CNc1ccc(Nc2cccc(C)c2)c2c1C(=O)c1ccccc1C2=O
inactive: OVCAR-8 ovarian 99.6% | OVCAR-5 ovarian 91.4% | OVCAR-4 ovarian 81.6% | SK-OV-3 ovarian 86.4% | IGROV1 ovarian 11.2% | OVCAR-3 ovarian 110% | HS 578T breast 101% | T-47D breast 40.9% | BT-549 breast 110% | MDA-MB-435 melanoma 135% | SW-620 colon 85.4% | MCF7 breast 10.2% | HCT-116 colon 92.4% | HCC-2998 colon 88.5% | KM12 colon 48.4%

Oc1ccc(CCl)c2cccnc12
active: MCF7 breast 5.57%
inactive: OVCAR-8 ovarian 73.8% | OVCAR-5 ovarian 88.4% | OVCAR-4 ovarian 24.6% | SK-OV-3 ovarian 87.9% | IGROV1 ovarian 78.8% | OVCAR-3 ovarian 10.8% | HS 578T breast 79.7% | NCI/ADR-RES ovarian 28.8% | T-47D breast 30.3% | BT-549 breast 66.7% | MDA-MB-435 melanoma 84.8% | SW-620 colon 41.5% | HCT-116 colon 15.4% | HCC-2998 colon 91.3% | KM12 colon 82%

COc1nc2ccccc2cc1-c1nc2c(cnn2-c2ccccc2)c(=O)[nH]1
inactive: OVCAR-8 ovarian 63.3% | OVCAR-5 ovarian 79.5% | OVCAR-4 ovarian 76.2% | SK-OV-3 ovarian 53.8% | IGROV1 ovarian 48.1% | HS 578T breast 50.2% | NCI/ADR-RES ovarian 40.7% | T-47D breast 50.1% | BT-549 breast 38.5% | SW-620 colon 20.8% | MCF7 breast 20.9% | HCT-116 colon 42.1% | HCC-2998 colon 73.3% | KM12 colon 29%
active: OVCAR-3 ovarian 7.05% | MDA-MB-435 melanoma -20.9%
